Screening data: PubChem, National Center for Advancing Translational Sciences (NCATS)
Shown are actives, neighbours in structure and some others; about 12% of the full set was active somewhere.
Cycloheximide cs: counter-screen for Shiga toxin inhibitors: cycloheximide protein synthesis inhibition; cell reporter, cycloheximide protein synthesis inhibition counterscreen; max response, %; 300,000 tested, 12% active; AID 2314; in the data active = max response mostly above about 13%, no sharp cut-off; inactive = mostly below about 14%; also: read at 38.3 µM for the half of the compounds with a filed dose
Shiga toxin inh: blocks Shiga toxin action in Vero cells; inhibition, % at 38.7 µM; Vero cells, Shiga toxin protein synthesis inhibition reporter; AID 2315; 290,000 tested, 9.2% active; in the data active = inhibition mostly above about 28%, no sharp cut-off; inactive = mostly below about 43%
Sm TGR inh: inhibitors of Schistosoma mansoni thioredoxin glutathione reductase | Q962Y6 | purified TGR, DTNB reduction, TNB absorbance 405 nm | Potency, µM (highest dose often 114 µM), usual class: inhibitors | 360,000 tested, 3% active; active = well fitted inhibition curve with a large enough effect; inconclusive = small, poorly fitted or top-dose-only effect; inactive = no such curve, though single readings can be large or run the other way; also: nearly all actives have a fitted effect of over 60% in size
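First, TGR (20 nM dispensed) and NADPH were mixed with compound. Second, a 15 min room-temperature incubation followed. Third, further NADPH and then DTNB were added to start the reaction. Finally, TNB absorbance was monitored kinetically.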
FMDV inh: antivirals against foot and mouth disease virus | FMDV antiviral cell-based qHTS | Potency, µM (doses to about 57.9 µM), actives largely listed as inhibitors | 410,000 tested, 1.2% active; calls by dose curve; tested in HEK293T cells; also: read-out not given here; nearly all actives have a fitted effect of over 45% in size
Numbers stand for hits; – = inactive; ? = inconclusive; · = no result shown; [ ] = dose if it differs, or a comment.

SMILES	Cycloheximide cs	Shiga toxin inh	Sm TGR inh	FMDV inh
COC(=O)c1[nH]c2ccc(Cl)cc2c1NC(=O)C1CC1	–	–	–	–
N=c1oc2cc(O)ccc2cc1C(=O)Nc1ccc(F)cc1	27.2	42.5	–	–
COc1ccc2cc(C3CC(c4ccco4)=NN3S(C)(=O)=O)c(Cl)nc2c1 (stereo unspecified)	–	–	6.3µM	–
Cc1cc(N2CCN(C)CC2)nc2ccccc12	–	–	–	–
Cc1ccc(OCc2cc(C(=O)NCc3ccc(OC(F)(F)F)cc3)no2)cn1	–	–	–	–
COc1ccccc1N(C)S(=O)(=O)c1ccc(C(=O)Nc2ccc(N3CCOCC3)cc2)cc1	–	–	–	40µM
Cc1ccc(C)n1-c1cccc(S(=O)(=O)N2CCOCC2)c1	–	–	35.5µM	–
Cc1nn(C)c2nc(-c3cccs3)cc(C(F)(F)F)c12	–	–	–	–
COC(=O)c1nc2cc3c(cc2c(C)c1C(=O)OC)OCO3	–	–	–	–
Cc1ccc(OCC(=O)Nc2ccc3nc(SCC(=O)N(C)c4ccccc4)sc3c2)cc1	·	·	–	?
Cc1[nH][nH]c(=O)c1C(c1ccc(-c2cccc(C(=O)O)c2)o1)c1c(C)[nH][nH]c1=O	58	74	?	–
CC(=O)NCCc1nc2ccccc2n1CCCCOc1ccc(Cl)cc1	·	·	–	?
Cc1[nH][nH]c(=O)c1C(c1ccc(-c2cccc(Cl)c2)o1)c1c(C)[nH][nH]c1=O	–	–	7.1µM	?
OCc1cn(-c2ccccc2)nc1-c1cc2ccccc2o1	55	100	·	–
CCCCNc1nc2c(S(=O)(=O)c3ccc(Br)cc3)nnn2c2ccsc12	·	·	–	–
COc1ccc(N2CCN(C(=O)c3sc4nc5n(c(=O)c4c3C)CCC5)CC2)cc1	·	·	–	–
c1ccc2[nH]c(-c3cscn3)nc2c1	53	102	–	–
COc1ccc(C2/C=C\CN(CC3CC3)C(Cc3ccccc3)C(=O)N2Cc2ccc(F)cc2)cc1 (stereo unspecified)	–	–	·	·
CC1CCCCN1C(=O)c1ccc(OC2CCN(S(=O)(=O)N(C)C)CC2)cc1 (stereo unspecified)	25.6	–	–	–
Cc1ccc(C(=O)C2Oc3ccccc3C3CC(c4ccc(C)cc4)=NN23)cc1 (stereo unspecified)	53.4	59.7	–	–
CC[C@H](C)[C@H](NC(=O)[C@H](CO)NC(=O)[C@H](CC(C)C)NC(=O)[C@@H]1CCCN1C(=O)[C@@H]1CCCN1C(=O)[C@H](CC(=O)O)NC(=O)[C@@H](N)CC(=O)O)C(=O)N[C@@H](CC(=O)O)C(=O)N[C@@H](CC(C)C)C(=O)N[C@H](C(=O)N[C@@H](Cc1ccccc1)C(=O)N[C@@H](Cc1cnc[nH]1)C(=O)N[C@@H](CC(C)C)C(=O)N[C@@H](CC(C)C)C(=O)N[C@@H](CCCNC(=N)N)C(=O)N[C@H](C(=O)N[C@@H](CC(C)C)C(=O)N[C@@H](CC(C)C)C(=O)N[C@@H](CCC(=O)O)C(=O)N[C@@H](CC(C)C)C(=O)N[C@@H](C)C(=O)N[C@@H](CCCNC(=N)N)C(=O)N[C@H](C(=O)N[C@@H](CCC(N)=O)C(=O)N[C@@H](CO)C(=O)N[C@@H](CCC(N)=O)C(=O)N[C@@H](CCCNC(=N)N)C(=O)N[C@@H](CCC(=O)O)C(=O)N[C@@H](CCCNC(=N)N)C(=O)N[C@@H](C)C(=O)N[C@@H](CCC(=O)O)C(=O)N[C@@H](CCC(N)=O)C(=O)N[C@@H](CC(N)=O)C(=O)N[C@@H](CCCNC(=N)N)C(=O)N[C@H](C(=O)N[C@H](C(=O)N[C@@H](Cc1ccccc1)C(=O)N[C@@H](CC(=O)O)C(=O)N[C@@H](CO)C(=O)N[C@H](C(N)=O)C(C)C)[C@@H](C)CC)[C@@H](C)CC)[C@@H](C)O)[C@@H](C)O)[C@@H](C)O	–	–	·	·
COc1ccccc1NC(=O)COC(=O)c1ccccc1OCC(=O)Nc1ccc(SC(F)F)cc1	–	–	–	–
O=C(CCNc1cccc(Cl)c1)c1cccs1	33	57	5.6µM	–
Cc1c(NC2(C#N)CCCCC2)c(=O)n(-c2ccccc2)n1C	–	–	20µM	–
O=C(NC(=O)N1CCN(c2cccc(Cl)c2)CC1)c1ccc(Cl)cc1	–	–	–	–
SMILES	Cycloheximide cs	Shiga toxin inh	Sm TGR inh	FMDV inh
COC(=O)C(=Cc1ccc(-c2ccsc2C(=O)OC)o1)C(=O)OC	38	45	–	–
COc1cc(/C=C2/CCc3ccccc3C2=O)cc(OC)c1OC	–	–	–	?
COc1ccc(C)cc1NC(=O)C(=O)NCCc1sc(-c2ccc(Cl)cc2)nc1C	·	·	–	–
Cc1c(-c2nnc(SCC(=O)Nc3ccccc3F)o2)nnn1-c1ccc(F)cc1	·	·	–	–
Cc1cc(C)c(NC(=O)C2CCN(S(=O)(=O)c3c(C)noc3/C=C/c3ccccc3F)CC2)c(C)c1	·	·	–	–
Cc1ccnc(NC(=O)c2cnc(Cl)c(Cl)c2)c1	32	116	–	–
O=C(Cn1c(C(F)(F)F)nc2ccccc21)c1ccc(Br)cc1	–	–	–	–
C=C1C(N)CC2CC1C2(C)C (stereo unspecified)	·	·	·	–
NC(=O)c1ccsc1NC(=O)c1ccc(S(=O)(=O)N2CCCCC2)cc1	46	65	–	–
O=C(Nc1nnc(-c2ccccc2Cl)o1)c1cccnc1	19	58	–	–
CSc1ccc(NC(=O)c2cccnc2)cc1C#N	–	50.7	–	–
COc1ccc(CNC(=O)c2cnc(N3CCCC3)nc2C)cc1	·	·	–	–
COc1ccccc1C(=O)N=C1SC2CS(=O)(=O)CC2N1c1ccccc1 (stereo unspecified)	9.8	–	–	–
CC(=O)Nc1ccc(NC(=O)c2nc(S(=O)(=O)Cc3ccc(F)cc3)ncc2Cl)cc1	·	·	3.2µM	32µM
O=c1cc(-c2ccccc2)[nH]n1-c1nc2ccccc2[nH]1	–	–	–	–
CCOc1ccc(-c2oc3cc(Cl)ccc3c(=O)c2O)cc1OC	·	·	–	–
O=C(O)/C=C/c1coc2ccccc2c1=O	33	–	–	–
O=C(Nc1ccc(Cl)cn1)c1ccccc1F	32	88	–	–
O=C(NCc1cn2ccccc2n1)c1ccco1	24.7	–	–	–
O=C(OCC(=O)c1ccccc1Br)c1ccncc1	24	63	–	–
O=C(NCCn1ccc2ccccc21)c1ccc2c(c1)OCO2	40	64	–	–
CCCc1nnc(NC(=O)Nc2ccccc2OC)s1	–	–	–	–
O=C(Nc1cccnc1Cl)c1ccc(Cl)c([N+](=O)[O-])c1	–	–	–	–
COC(=O)c1ccccc1NC(=O)Cc1nc(-c2ccc(OC)cc2)no1	·	·	–	–
CCOC(=O)C1=C(Cc2ccc(C)cc2)C(=O)c2ccccc2C1=O	18.8	–	8.91µM	·
SMILES	Cycloheximide cs	Shiga toxin inh	Sm TGR inh	FMDV inh
O=C(CCl)N1c2ccccc2CCc2ccccc21	–	–	11.2µM	·
Cc1cc(C)cc(C(=O)N(c2ccccn2)C(C)c2ccco2)c1 (stereo unspecified)	–	–	–	–
CC1(C)CC(=O)C2=C(C1)N(c1cccnc1)C(N)=C(C#N)C2c1cccs1 (stereo unspecified)	–	–	50.1µM	–
CCOC(=O)c1cnc(SC2CCc3ccccc3C2=O)nc1N (stereo unspecified)	33	71	?	–
CCCCC/C=C\C/C=C\C/C=C\C/C=C\CCCC(=O)NCc1ccc(O)c(OC)c1	–	–	·	·
Cc1occc1-c1nnc(SCC(=O)Nc2ccccc2)n1C	–	–	–	–
Cc1cc(C)nc(Sc2ncnc(N)c2[N+](=O)[O-])n1	–	–	4µM	13µM
CCNC(=S)Nc1cc(-c2ccc(Cl)cc2)[nH]n1	24	–	0.89µM	–
O=C(C1CCC(Cn2c(=O)c3sccc3n(Cc3ccc(F)cc3)c2=O)CC1)N1CCOCC1 (stereo unspecified)	·	·	–	–
Cn1c(/C(C#N)=C(\O)c2cccc(F)c2)nc2ccccc21	–	–	–	–
Cc1ccc(NC(=O)CN(C)CC(=O)Nc2cccc(F)c2)cc1S(=O)(=O)N1CCCCCC1	–	–	–	25µM
N#C/C(=C(/O)CCl)c1nc2c(s1)CCc1ccccc1-2	30	54	7.9µM	25µM
O=C(NNc1nc2cc3c(cc2s1)OCO3)c1ccccc1	61	90	–	–
Cc1ccc(NCc2cc3cc4c(cc3n(CC(=O)Nc3ccc(F)cc3F)c2=O)OCCO4)cc1	·	·	?	–
CCOc1cc(N(CC)CC)ccc1/C=C(/C#N)c1nc2ccccc2[nH]1	27.3	82.2	–	–
CC1CCN(C(=O)c2ccc(Br)c(S(=O)(=O)N3CCOCC3)c2)CC1	–	–	–	–
COc1ccc(OC)c(C=NN=Cc2cc(OC)ccc2OC)c1	·	·	·	–
